Bioassay records as filed in PubChem BioAssay.
An excerpt weighted towards active compounds, which were near 3.1% of everything screened.
OvCa metastasis = Primary qHTS assay for Inhibitors of ovarian cancer metastasis using an organotypic tumor microenvironment (TME) model; SKOV3ip1-GFP adhesion/invasion on 3D omental model, fluorescence; Potency, µM (highest dose often 45.8 µM), actives largely listed as inhibitors; 46,000 tested, 0.1% active; note: nearly all actives have a fitted effect of over 65% in size
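Primary human omental fibroblast/mesothelial 3D culture pre-formed 48 h. SKOV3ip1-GFP cells added with compounds (0.36-46 umol/L), incubated 2 h RT/16 h 37 C, fixed; GFP cells quantified at 488/509 nm.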
S16 viability = Cell viability qHTS assay in S16 Pmp22-F2sN cells | 43,000 tested, 0.48% active | Potency, µM (titrated, usually from 57.5 µM), hits mostly cytotoxic | S16 Pmp22-F2sN Schwann cells viability, CellTiter-Glo, 24 h | AID 1508642, 2021; note: nearly all actives have a fitted effect of over 65% in size
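S16 Pmp22-F2sN Schwann cells (500-1,000/well) in phenol-red-free DMEM with 10% FBS received 23 nL compound by pin tool for 24 h at 37 °C. Viability was then read as CellTiter-Glo luminescence after 15 min at room temperature.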
p53null 39C tox = qHTS Screen for Compounds that Selectively Target Cancer Cells with p53 Mutations: Cytotoxicity of p53 Null Cells at the Nonpermissive Temperature; Potency, µM (titrated, usually from 46.1 µM), actives largely listed as cytotoxic; 55,000 tested, 0.97% active; AID 904, 2007; H1299 p53-null (neo) cells, 39C, ATPlite viability, 24 h; note: nearly all actives have a fitted effect of over 50% in size
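ATP-luminescence viability readout (ATPlite, 20 min RT) after 24 hr compound treatment at 39C of H1299-neo or H1299-p53A138V cells; titration up to 46 uM; normalized to DMSO and 100 uM tamoxifen; Hill-fit AC50.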
p53null 32C kill = qHTS Screen for Compounds that Selectively Target Cancer Cells with p53 Mutations: Cytotoxicity of p53 Null Cells at the Permissive Temperature | H1299-neo p53 null cells, ATP luminescence, 24 h, 32C | Potency, µM (doses to about 46.1 µM), usual class: cytotoxic | 55,000 tested, 0.62% active | AID 903, 2007; note: nearly all actives have a fitted effect of over 55% in size
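H1299-neo (p53 null) cells, 600/well, treated 24 h at 32C with compound up to 46 uM; ATPlite luminescence viability, normalized to DMSO and 100 uM tamoxifen; AC50 by Hill fit.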
pS6 MEF inh = Acumen qHTS Assay for Inhibitors of the mTORC1 Signaling Pathway in MEF (Tsc2-/-, p53-/-) Cells: Sytravon; Tsc2-/- p53-/- MEF, phospho-rpS6 immunofluorescence/PI, 24 h; 44,000 tested, 0.78% active; AID 493208, 2011; Potency, µM (doses to about 38.3 µM), most hits filed as inhibitors; note: nearly all actives have a fitted effect of over 50% in size
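Tsc2-/-, p53-/- MEFs (empty-vector stable line) in DMEM + 10% FBS were treated with compounds 24 h at 37 degree Celsius, fixed, and immunostained for phospho-rpS6 (Alexa-488) with propidium iodide counterstain. Laser-scanning cytometry gave % positive cells, normalized against 7.5 nM rapamycin and DMSO.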
PMP22 txn prim = Cell-based coincidence reporter assay to measure PMP22 gene transcription in S16 Pmp22-F2sN cells - Primary screen | Potency, µM (top dose mostly 57.5 µM), usual class: inhibitors | 43,000 tested, 2% active | S16 Pmp22-F2sN Schwann cells (luciferase reporters placed in the Pmp22 gene), FLuc/NLuc coincidence luminescence, 24 h | AID 1508649, 2021; active = clear falling dose curves in both reporters; inconclusive = both reporters move, but less clearly or upward; inactive = either reporter flat; the % is the NLuc reporter signal
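Rat S16 Pmp22-F2sN cells, 500-1,000/well in phenol red-free DMEM + 10% FBS, compound-treated 24 h (37C, 5% CO2). Luminescence: FLuc read, Stop&Glo added, NLuc read.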
NLuc sat counter = Biochemical NLuc saturation counterscreen for small molecule modulators of PMP22 gene expression - Nano-Glo assay | shares compounds with PMP22 txn prim | Secreted NLuc enzyme (filtered S16 cell medium), Nano-Glo luminescence | Potency, µM (titrated, usually from 57.5 µM), actives largely listed as inhibitors | 690 tested, 4% active | AID 1508638, 2021
NLuc Km counter = Biochemical coelenterazine-based NLuc counterscreen for small molecule modulators of PMP22 gene expression - Km assay; AID 1508639, 2021; shares compounds with PMP22 txn prim; 690 tested, 5% active; Potency, µM (series often up to 57.5 µM), hits mostly inhibitors; secreted NLuc enzyme, coelenterazine luminescence, Km conditions
FLuc ctr PMP22 = Biochemical FLuc counterscreen for small molecule modulators of PMP22 gene expression; AID 1508640, 2021; Potency, µM (titrated, usually from 57.5 µM), hits mostly inhibitors; shares compounds with PMP22 txn prim; 690 tested, under 10 active; purified P. pyralis FLuc, luminescence, 10 min
Target sequence (P08659 whole entry, looked up): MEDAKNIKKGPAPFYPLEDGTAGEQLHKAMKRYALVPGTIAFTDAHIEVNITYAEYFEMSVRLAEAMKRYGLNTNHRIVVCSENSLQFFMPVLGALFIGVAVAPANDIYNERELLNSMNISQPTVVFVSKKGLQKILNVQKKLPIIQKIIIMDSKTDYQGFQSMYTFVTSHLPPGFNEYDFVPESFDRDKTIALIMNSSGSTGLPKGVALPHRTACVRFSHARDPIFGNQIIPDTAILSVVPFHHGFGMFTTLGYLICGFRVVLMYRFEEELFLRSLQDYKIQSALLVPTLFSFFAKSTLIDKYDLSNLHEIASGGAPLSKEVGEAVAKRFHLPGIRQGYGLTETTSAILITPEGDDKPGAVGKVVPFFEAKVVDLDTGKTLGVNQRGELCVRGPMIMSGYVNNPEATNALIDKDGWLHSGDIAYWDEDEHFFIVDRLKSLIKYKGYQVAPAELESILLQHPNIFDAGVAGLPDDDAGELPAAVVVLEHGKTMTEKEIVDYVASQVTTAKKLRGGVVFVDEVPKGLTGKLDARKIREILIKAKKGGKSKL
S16 viab conf = Cell viability qHTS assay in S16 Pmp22-F2sN cells - Confirmatory screen; shares compounds with PMP22 txn prim; 690 tested, 7% active; AID 1508641, 2021; S16 Schwann cells viability, CellTiter-Glo ATP luminescence, 24 h; Potency, µM (series often up to 57.5 µM), actives largely listed as cytotoxic
PMP22 txn conf = Cell-based coincidence reporter assay to measure PMP22 gene transcription in S16 Pmp22-F2sN cells - Confirmatory screen. S16 Schwann cells Pmp22-F2sN, dual luciferase, 24 h. Potency, µM (titrated, usually from 57.5 µM), hits mostly inhibitors. 690 tested, 22% active. shares compounds with PMP22 txn prim; active = clear falling dose curves in both reporters; inconclusive = both reporters move, but less clearly or upward; inactive = either reporter flat; the % is the FLuc reporter signal
PMP22 HiBiT cnf = Cell-based HiBiT reporter assay to measure PMP22 protein expression in S16 Pmp22-HiBiT cells - Confirmatory screen; shares compounds with PMP22 txn prim; S16 Schwann cells Pmp22-HiBiT, luminescence, 48 h; Potency, µM (top dose mostly 27.9 µM), actives largely listed as inhibitors; 95 tested, under 10 active; AID 1508647, 2021
Target sequence (P25094 whole entry, looked up): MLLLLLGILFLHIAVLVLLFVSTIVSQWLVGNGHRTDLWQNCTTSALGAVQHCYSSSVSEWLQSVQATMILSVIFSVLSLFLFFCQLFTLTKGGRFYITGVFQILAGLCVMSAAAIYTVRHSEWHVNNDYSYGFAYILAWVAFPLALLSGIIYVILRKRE
Large screens that a line does not name were inactive (follow-up assays come after a bar, where shown). Unless noted, calls come from the whole dose curve; as a rule, active = well fitted curve in the direction sought with a large enough effect; inconclusive = small, poorly fitted or top-dose-only effect, or another doubt; inactive = no such curve, though single readings can be large; an effect the other way counts as inactive or inconclusive.

Cn1nnnc1SCCNCc1cc(Br)ccc1OCc1ccccc1Cl	S16 viability inconclusive, PMP22 txn prim 16µM | NLuc sat counter inconclusive | NLuc Km counter inconclusive | FLuc ctr PMP22 inactive | S16 viab conf inactive | PMP22 txn conf inconclusive
CCC(=O)NC(c1ccccc1OC)c1ccc2cccnc2c1O (centres undefined)	p53null 39C tox inconclusive (no result: OvCa metastasis, S16 viability, pS6 MEF inh, PMP22 txn prim)
O=C(CSc1nc2c([nH]c3ccccc32)c(=O)n1-c1cccc(Cl)c1)c1ccccc1	PMP22 txn prim 14µM | NLuc sat counter inactive | NLuc Km counter inactive | FLuc ctr PMP22 inactive | S16 viab conf inactive | PMP22 txn conf 12µM | PMP22 HiBiT cnf inconclusive
Cc1ccc(CS(=O)(=O)c2ncc(Cl)c(C(=O)Nc3nc4ccc(F)cc4s3)n2)cc1	S16 viability inconclusive, p53null 39C tox inconclusive, PMP22 txn prim 5.4µM | NLuc sat counter inactive | NLuc Km counter inconclusive | FLuc ctr PMP22 inactive | S16 viab conf inconclusive | PMP22 txn conf 16µM | PMP22 HiBiT cnf inconclusive
Cc1ccc(NC(=O)N2CCc3cc(S(=O)(=O)N4CCC(C)CC4)ccc32)cc1F	PMP22 txn prim 8.9µM | NLuc sat counter inactive | NLuc Km counter inactive | FLuc ctr PMP22 inactive | S16 viab conf inconclusive | PMP22 txn conf 15µM | PMP22 HiBiT cnf inactive
CCOC(=O)c1ccccc1NC(=O)Cn1c(=O)n(Cc2ccccc2)c(=O)c2c(C)c(C)sc21	pS6 MEF inh inconclusive, PMP22 txn prim 18µM | NLuc sat counter inactive | NLuc Km counter inactive | FLuc ctr PMP22 inactive | S16 viab conf inactive | PMP22 txn conf inactive
COc1ccc(-c2noc(CSc3nnc(C)n3-c3ccc(C)cc3)n2)cc1OC	PMP22 txn prim 12µM | NLuc sat counter 22µM | NLuc Km counter 14µM | FLuc ctr PMP22 inactive | S16 viab conf inconclusive | PMP22 txn conf inactive
COc1ccc(Nc2c3c(nc4ccccc24)CCC3)cc1Cl	S16 viability inconclusive, p53null 39C tox inconclusive, pS6 MEF inh inconclusive, PMP22 txn prim 10µM | NLuc sat counter inactive | NLuc Km counter inactive | FLuc ctr PMP22 inactive | S16 viab conf inactive | PMP22 txn conf inconclusive
CCOc1ccccc1NC(=O)c1cnn2c(C(F)F)cc(-c3ccccc3)nc12	PMP22 txn prim 11.3µM | NLuc sat counter inactive | NLuc Km counter inactive | FLuc ctr PMP22 inactive | S16 viab conf inactive | PMP22 txn conf inconclusive
Cc1nc2c([nH]1)CCN(C(=O)c1ccc(NC(=O)c3ccccc3-c3ccccc3)cc1)c1ccccc1-2	none (no result: S16 viability, p53null 39C tox, p53null 32C kill, pS6 MEF inh, PMP22 txn prim)
CC(Oc1ccccc1)C(=O)Nc1ccccc1C(=O)OCc1cc(=O)n2nc(C3CC3)sc2n1 (centres undefined)	PMP22 txn prim 6.5µM | NLuc sat counter inactive | NLuc Km counter inactive | FLuc ctr PMP22 inactive | S16 viab conf inactive | PMP22 txn conf inactive
COc1cc(/C=C(\C#N)c2nc3ccccc3[nH]2)ccc1OCc1ccccc1F	PMP22 txn prim 12.6µM | NLuc sat counter inconclusive | NLuc Km counter inconclusive | FLuc ctr PMP22 inactive | S16 viab conf inactive | PMP22 txn conf inconclusive
CCN(CC)CCNC(=O)c1cc(-c2ccc(Br)s2)nc2ccccc12	OvCa metastasis 10µM, S16 viability 31.6µM, p53null 39C tox 25.1µM, pS6 MEF inh inconclusive, PMP22 txn prim 20µM | NLuc sat counter inactive | NLuc Km counter inconclusive | FLuc ctr PMP22 inactive | S16 viab conf inconclusive | PMP22 txn conf 17.3µM | PMP22 HiBiT cnf inactive
CC1=Nc2cc(C(=O)NCCc3ccccc3)ccc2Sc2c(C)ccc(C)c21	p53null 39C tox inconclusive, PMP22 txn prim 2.7µM | NLuc sat counter inactive | NLuc Km counter inactive | FLuc ctr PMP22 inactive | S16 viab conf inconclusive | PMP22 txn conf inconclusive
Cc1ccc(CSc2nnc(-n3c(=O)c(C#N)cc4c(=O)n5cccc(C)c5nc43)s2)cc1	PMP22 txn prim inconclusive
Cn1nc(C(=O)NCc2ccc(Cl)cc2)c2c1-c1ccccc1S(=O)(=O)C2	S16 viability inconclusive, PMP22 txn prim 15µM | NLuc sat counter inactive | NLuc Km counter inactive | FLuc ctr PMP22 inactive | S16 viab conf inactive | PMP22 txn conf inconclusive
CC[C@H](CC[C@@H](C)[C@H]1CC[C@H]2[C@@H]3CC=C4C[C@@H](O)CC[C@]4(C)[C@@H]3CC[C@]12C)C(C)C	none (no result: S16 viability, p53null 39C tox, p53null 32C kill, pS6 MEF inh, PMP22 txn prim)
Cn1c(-c2cccc(Br)c2)cnc1NCc1cccc(F)c1	pS6 MEF inh inconclusive, PMP22 txn prim inconclusive | NLuc sat counter inactive | NLuc Km counter inconclusive | FLuc ctr PMP22 inactive | S16 viab conf inactive | PMP22 txn conf inactive
COc1ccc(Br)c2c1-c1nc(NC(=O)c3cccc(C)c3)sc1C2	PMP22 txn prim 11µM | NLuc sat counter inconclusive | NLuc Km counter inactive | FLuc ctr PMP22 inactive | S16 viab conf inactive | PMP22 txn conf inconclusive | PMP22 HiBiT cnf inactive
CCOC(=O)c1c(-c2ccccc2)oc2ccc(NS(=O)(=O)c3ccc(OC)cc3)cc12	OvCa metastasis inconclusive, S16 viability inconclusive, pS6 MEF inh inconclusive
